Results: PubChem BioAssay AID1347422 (Sanford-Burnham Center for Chemical Genomics, 2020)
Over roughly 1,000 compounds, “thermal shift dTm” has its median near 0.19; the highest 2% begin near 1.7. Many of the other results were omitted from the sample, so the highest values are more common in it than they were. The source made the active and inactive calls.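 How the source made its calls: active means mean rise in melting temperature of at least 1 degC over same-plate control wells; inactive means below that, where a call was filed.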

Biological target: Sulfhydryl oxidase 1 (Homo sapiens) (UniProt O00391)
Sequence (O00391 whole entry, looked up): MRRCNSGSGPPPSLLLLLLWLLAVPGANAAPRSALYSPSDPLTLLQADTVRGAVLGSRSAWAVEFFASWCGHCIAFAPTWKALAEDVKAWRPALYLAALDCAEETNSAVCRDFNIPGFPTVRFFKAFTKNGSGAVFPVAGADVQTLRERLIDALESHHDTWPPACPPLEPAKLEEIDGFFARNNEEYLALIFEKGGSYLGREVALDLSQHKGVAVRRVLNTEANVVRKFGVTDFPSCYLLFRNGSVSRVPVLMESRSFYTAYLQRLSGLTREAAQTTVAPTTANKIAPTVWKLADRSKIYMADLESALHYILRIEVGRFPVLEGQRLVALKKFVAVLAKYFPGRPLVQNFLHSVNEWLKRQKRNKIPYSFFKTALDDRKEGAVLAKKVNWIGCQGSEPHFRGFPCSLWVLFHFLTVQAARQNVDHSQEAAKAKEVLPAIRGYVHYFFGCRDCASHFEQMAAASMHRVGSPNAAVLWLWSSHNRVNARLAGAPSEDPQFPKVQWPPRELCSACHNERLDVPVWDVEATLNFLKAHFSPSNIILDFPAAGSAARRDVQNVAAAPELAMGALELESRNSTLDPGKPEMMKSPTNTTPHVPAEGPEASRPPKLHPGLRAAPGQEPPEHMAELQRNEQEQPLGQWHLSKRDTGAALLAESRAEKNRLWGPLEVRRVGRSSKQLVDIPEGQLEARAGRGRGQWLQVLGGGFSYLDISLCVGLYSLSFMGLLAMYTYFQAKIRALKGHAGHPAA
Experiment: QSOX1 binders by thermal stabilization, confirmation, QSOX1 inhibitor project, biophysical, protein thermal shift, single concentration (AID 1347422);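 further: dTm is compound Tm minus mean Tm of DMSO-only wells on that plate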
Conditions: recombinant hQSOX1 thermal shift, Sypro Orange, at 25 µM, stronger effect = higher value

| Compound | thermal shift dTm |
| --- | --- |
| Cc1nc(NC(=O)c2ccc(Br)s2)sc1C | 0.27 °C |
| CCSC1=N/C(=C\c2ccc(-c3cccc(Cl)c3)o2)C(=O)S1 | 0.25 °C |
| O=C(NCCc1ccccc1)c1ccc(NC(=O)C2CC2)cc1 | 0.04 °C |
| Cc1ccc(Nc2nc(C3(C)CC4(CC(C)OC4=O)C(=O)O3)cs2)cc1 (stereo unspecified) | 0.11 °C |
| CCOc1ccc2nc(NC(=O)CCCCC(=O)O)sc2c1 | -0.04 °C (inactive) |
| O=C(COc1ccc(Cl)cc1)NCCSCc1ccc(Cl)c(Cl)c1 | 0.11 °C |
| FC(F)(F)c1ccccc1NC(=S)Nc1ccc(OCc2ccccc2)cc1 | 0.68 °C |
| O=S(=O)(c1cccs1)N1CCC(CO)(Cc2ccc(Cl)cc2)CC1 | 0.18 °C |
| Cc1ccc(CN2CCC(C(=O)Nc3cccc(-c4ccn[nH]4)c3)CC2)o1 | 0.19 °C |
| COc1ccc(-c2cc(C(F)(F)F)nc(NCc3cccs3)n2)cc1OC | 0.11 °C |
| CCN(CC)C(=O)c1cccc(NC(=O)Nc2ccc(Cl)cc2)c1 | 0.23 °C |
| CCOc1ccc(NC(=O)Nc2cc(C)ccc2OC)cc1 | 0.34 °C |
| CCc1nc2sc(C(=O)c3ccccc3)c(N)c2c2c1CCCC2 | 0.11 °C |
| CCNS(=O)(=O)c1ccc(NC(=O)Nc2cc(C)ccc2OC)cc1 | 1.17 °C (active) |
| CCc1ccc2c(c1)C(OC(C)=O)C(C)(C)C(c1cccc(Br)c1)N2 (stereo unspecified) | 0.44 °C |
| Cc1ccc(S(=O)(=O)Nc2ccc(C(=O)Nc3ccc4c(c3)OCO4)cc2)cc1 | 1.03 °C (active) |
| O=C(NCc1ccc(Cl)c(Cl)c1)c1ccc(Br)cc1 | -0.13 °C (inactive) |
| Cc1ccc(NC(=O)C(C)Sc2nc3c(c(=O)[nH]2)CCCC3)cc1Cl (stereo unspecified) | 0.01 °C |
| COc1cc(-c2cccc(-c3ccn[nH]3)c2)ccc1NC(C)=O | 0.14 °C |
| O=C(CCC(=O)OCc1ccc(Br)cc1)Nc1cc(C(F)(F)F)ccc1Cl | 0.17 °C |
| O=C(Nc1nccs1)c1cccc(NC(=O)c2cc3ccccc3o2)c1 | 1.07 °C (active) |
| O=C(Nc1cccc(Cl)c1)N1CCC(C(O)(c2ccccc2)c2ccccc2)CC1 | 0.21 °C |
| CCC(c1ccccc1)c1nnc(NC(=O)Nc2ccccc2F)s1 (stereo unspecified) | 0.2 °C |
| O/N=C/c1cc(Cl)ccc1OCc1ccc(F)cc1 | 0.34 °C |

| Compound | thermal shift dTm |
| --- | --- |
| O=C(NC(=S)Nc1cccc(Cl)c1N1CCOCC1)c1cccs1 | -0.04 °C (inactive) |
| CCC(=O)c1ccc(OCC(=O)Nc2ccc(NC(C)=O)cc2)cc1 | -0.03 °C (inactive) |
| COc1ccc(C(=O)Nc2nc(-c3cc(OC)ccc3OC)c(C)s2)cc1 | 2.73 °C (active) |
| CC(=O)Nc1cccc(NC(=O)c2cccc(NC(=O)c3ccco3)c2)c1 | 0.37 °C |
| O=C(c1ccncc1)c1ccc(NC(=O)c2cccs2)cc1 | 0.05 °C |
| Cc1ccc(-c2n[nH]c(-c3ccncc3)n2)cc1 | 0 °C |
| Cc1cnc(CNCc2ccccc2OCC(O)CN(C)C2CCCCC2)cn1 (stereo unspecified) | 0.14 °C |
| Clc1cccc(-c2cn3ccccc3n2)c1 | 0.71 °C |
| CC(=O)c1sc(Nc2ccc(Oc3ccccc3)cc2)nc1C | 0.15 °C |
| CCOc1ccc(NC(=S)N2CCC(C(N)=O)CC2)cc1 | -0.13 °C (inactive) |
| C/C=C/c1c(F)c(F)c(Oc2cccc(NC(C)=O)c2)c(F)c1F | 0.63 °C |
| NC(=O)c1cn(-c2ccccc2)nc1-c1cccc(Br)c1 | -0.72 °C (inactive) |
| Cc1ccc(/C=C/C(=O)NCC(C)NC(=O)/C=C/c2ccc(C)cc2)cc1 (stereo unspecified) | 0.45 °C |
| CCN(CC)c1ccc2cc(-c3nc4ccccc4o3)c(=O)oc2c1 | 0.15 °C |
| COc1cc(CO)cc(Cl)c1OCc1cccc2ccccc12 | 0.21 °C |
| O=C(Nc1ccccc1C(=O)O)c1cccc(S(=O)(=O)Nc2ccccc2)c1 | 1.23 °C (active) |
| CCOc1ccc(NC(=O)Nc2cc(F)ccc2C)cc1 | 2.14 °C (active) |
| O=C(Nc1ccc2ncccc2c1)c1cccc([N+](=O)[O-])c1 | 0.53 °C |
| Cc1ccc(S(=O)(=O)Nc2cccc(NC(=O)c3cccs3)c2)cc1 | 0.48 °C |
| Cc1ccc2[nH]cc(CCNC(=O)c3ccccc3Cl)c2c1 | -0.13 °C (inactive) |
| Cc1ccc(NC(=O)Nc2ccc(C)c(F)c2)c(C)c1 | 0.56 °C |
| CCc1c(C(=O)Nc2ccc3[nH]ncc3c2)csc1C | 0.29 °C |
| O=C(Nc1ccc2[nH]ncc2c1)c1cccc(F)c1 | 1.63 °C (active) |
| O=C(Nc1ccc(C(F)(F)F)cc1Cl)c1cc([N+](=O)[O-])[nH]n1 | 1.73 °C (active) |

| Compound | thermal shift dTm |
| --- | --- |
| Cc1ccc2cccc(OCCCCOc3ccccc3I)c2n1 | 0.77 °C |
| COc1ccc(OC)c(-c2nc(NC(=O)c3ccccc3OC)sc2C)c1 | -7.06 °C (inactive) |
| CC1CCc2c(sc3ncn(CC(=O)Nc4ccccc4F)c(=O)c23)C1 (stereo unspecified) | 0.26 °C |
| Cc1cccc(C(=O)Nc2cccc(-c3csc(C)n3)c2)c1 | 1.13 °C (active) |
| NC(=O)c1cn(-c2ccccc2)nc1-c1ccc(-c2ccccc2)cc1 | 0.07 °C |
| COC(=O)C1=C(C)N(c2ccc(Cl)cc2)C(=O)/C1=C\c1ccco1 | 0.01 °C |
| CCOC(=O)c1sc(NC(=O)CSc2nc(SC)ns2)nc1C | 0.19 °C |
| COc1ccc(NC(=O)CSCc2ccccc2C)cc1Cl | 0.02 °C |
| CCOc1ccc(NC(=O)c2ccc(-c3csc(C)n3)cc2)cc1 | 0.15 °C |
| Cc1ccc2sc(-c3ccc(NC(=O)CCc4ccccc4)cc3)nc2c1 | 0.4 °C |
| Cc1ccc(NC(=O)Nc2ccc(S(=O)(=O)Nc3ccccn3)cc2)cc1 | 2.37 °C (active) |
| Cc1cccc(Nc2nc3ccc(C)cc3n3cnnc23)c1 | 0.19 °C |
| Cc1ccccc1COc1ccc(Br)cc1/C=C1/N=C(c2ccco2)OC1=O | 0.82 °C |
| COc1ccc(-c2nnc(Nc3ccc(O)cc3)c3ccccc23)cc1 | 0.15 °C |
| Cc1ccc(-c2noc(CNC(=O)c3ccc4ccccc4c3)n2)cc1 | -0.08 °C (inactive) |
| COc1cc(/C=N/O)cc(Br)c1OCc1ccccc1F | 0.16 °C |
| O=C1OC(c2ccccc2)OC(=O)C1=Cc1ccc(-c2cccc(C(F)(F)F)c2)o1 (stereo unspecified) | 1.07 °C (active) |
| COC(=O)c1cccc(NC(=O)c2ccc(Cl)s2)c1 | 0.04 °C |
| COc1ccc2[nH]cc(CCNC(=O)c3ccc(NC(C)=O)cc3)c2c1 | 1 °C (active) |
| CC(=O)Nc1cccc(C(=O)Nc2ccc(Cl)cc2)c1 | -7.43 °C (inactive) |
| N#Cc1nc(/C=C/c2cccs2)oc1NCCc1ccccc1 | -37.7 °C (inactive) |
| CCCCC1=NN2C(=N)/C(=C/c3ccc(Cl)cc3Cl)C(=O)N=C2S1 | 0.11 °C |
| CCC(c1ccc(OC)cc1)N(CC)C(=O)Nc1ccccc1 (stereo unspecified) | 0.14 °C |
